In PubChem BioAssay:
Records with an inconclusive call do not appear. Activity calls are given as the source filed them.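 The calls were made as follows, unless noted: active = normalized viability below 100% at a tested concentration; inactive = the rest.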

Assays:
[1] = MELAS cybrid and Rieske KO viability enhancers – cell-based, MELAS cybrids, Rieske KO mouse fibroblasts, CellTiter-Glo, primary screen (AID 1508586;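 active = mean z-score across replicates of 1.96 or higher in either the MELAS or the Rieske mutant cell line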;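 also: z relative to plate mean and SD of compound and empty wells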); details: low glucose
[2] = drug combination growth inhibition, ovarian cancer – cell-based, oncology-focused library, rucaparib conditional, profiling panel (AID 1508598); details: patient-derived ovarian cancer cells, CellTiter-Glo viability, 144 h, stronger effect = lower value
[3] = viability loss in pontine glioma line – cell-based, SU-DIPG-XIII, MIPE4.0, CellTiter-Glo, qHTS, dose response (AID 1347061; cut-off not given, nearly all actives have AC50 up to about 37 µM;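 also: cells exposed to compound for 48 hours before readout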); details: CellTiter-Glo ATP luminescence
[4] = viability loss in pontine glioma line – cell-based, JHH-DIPG-1, MIPE4.0, CellTiter-Glo, qHTS, dose response (AID 1347062; cut-off not given, nearly all actives have AC50 up to about 27 µM;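 as to AC50: cells exposed to compound for two days before readout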); details: JHH-DIPG-1 viability, CellTiter-Glo ATP luminescence
[5] = viability loss in pontine glioma line – cell-based, SU-DIPG-IV, MIPE4.0, CellTiter-Glo, qHTS, dose response (AID 1347063; cut-off not given, nearly all actives have AC50 up to about 30 µM;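 also: compound exposure lasted 48 hours before the viability readout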); details: CellTiter-Glo ATP luminescence
[6] = growth inhibition of DIPG cells – cell-based, MIPE4.0 library, CellTiter-Glo luminescence, qHTS (AID 1347066; cut-off not given, nearly all actives have AC50 up to about 30 µM;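 also: cells exposed to compound for 48 hours before readout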); details: SU-DIPG-VI viability, CellTiter-Glo ATP luminescence
[7] = JHH-DIPG-1 glioma cell viability, MIPE5.0 library, CellTiter-Glo luminescence, qHTS (AID 1347067; cut-off not given, nearly all actives have AC50 up to about 26 µM;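 also: cells exposed to compound for 48 hours before readout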); details: JHH-DIPG-1 glioma viability, CellTiter-Glo ATP luminescence
[8] = viability loss in pontine glioma line – cell-based, SU-DIPG-XIII, MIPE5.0, CellTiter-Glo, qHTS, dose response (AID 1347064; cut-off not given, nearly all actives have AC50 up to about 23 µM;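 also: cells exposed to compound for 48 hours before the viability read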); details: CellTiter-Glo ATP luminescence
[9] = viability loss in pontine glioma line – cell-based, SU-DIPG-XXV, MIPE5.0, CellTiter-Glo, qHTS, dose response (AID 1347065; cut-off not given, nearly all actives have AC50 up to about 26 µM;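 also: cells exposed to compound for 48 hours before ATP readout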); details: CellTiter-Glo ATP luminescence
[10] = viability loss with induced miR-34 in A549 – imaging, A549 dox-inducible miR-34, nuclei and caspase counts, primary screen (AID 1347080;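 active = compounds whose cell count with miR-34 switched on is under 0.7 times the count with it off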); details: A549 miR-34 inducible, Hoechst nuclei count, 48 h
[11] = MELAS cybrid survival, CellTiter-Glo 48 h, stronger effect = higher value
[12] = Rieske KO mouse fibroblast survival, CellTiter-Glo 72 h

Cc1nc2c([nH]1)CCN(C(=O)c1ccc(NC(=O)c3ccccc3-c3ccccc3)cc1)c1ccccc1-2
inactive: z-score [1, 11] -0.466
0.668: z-score [1, 12]

CC1COC2(CCN(c3nc(=O)c4cc(C(F)(F)F)cc([N+](=O)[O-])c4s3)CC2)O1 (stereo unspecified)
active: viability ([2]; at 0.000305 µM, OCI-P5x cells, with rucaparib 20 µM, 100% = cells with rucaparib alone) 99.5% | viability ([2]; at 0.000305 µM, OCI-P5x cells, without rucaparib) 95.5% | viability ([2]; at 0.00122 µM, OCI-P5x cells, without rucaparib) 94.9%
inactive: z-score [1, 11] -0.641 | viability ([2]; at 0.000305 µM, OCI-C5x cells, with rucaparib 10 µM, 100% = cells with rucaparib alone) 115% | viability ([2]; at 0.000305 µM, OCI-C5x cells, without rucaparib) 107% | viability ([2]; at 0.00122 µM, OCI-C5x cells, with rucaparib 10 µM, 100% = cells with rucaparib alone) 134% | viability ([2]; at 0.00122 µM, OCI-C5x cells, without rucaparib) 116% | viability ([2]; at 0.00122 µM, OCI-P5x cells, with rucaparib 20 µM, 100% = cells with rucaparib alone) 105% | viability ([2]; at 0.00488 µM, OCI-C5x cells, with rucaparib 10 µM, 100% = cells with rucaparib alone) 129% | viability ([2]; at 0.00488 µM, OCI-C5x cells, without rucaparib) 119% | viability ([2]; at 0.00488 µM, OCI-P5x cells, with rucaparib 20 µM, 100% = cells with rucaparib alone) 102% | viability ([2]; at 0.00488 µM, OCI-P5x cells, without rucaparib) 104% | viability ([2]; at 0.0195 µM, OCI-C5x cells, with rucaparib 10 µM, 100% = cells with rucaparib alone) 126% | viability ([2]; at 0.0195 µM, OCI-C5x cells, without rucaparib) 112% | viability ([2]; at 0.0195 µM, OCI-P5x cells, with rucaparib 20 µM, 100% = cells with rucaparib alone) 105% | viability ([2]; at 0.0195 µM, OCI-P5x cells, without rucaparib) 106% | viability ([2]; at 0.0781 µM, OCI-C5x cells, with rucaparib 10 µM, 100% = cells with rucaparib alone) 118% | viability ([2]; at 0.0781 µM, OCI-C5x cells, without rucaparib) 116% | viability ([2]; at 0.0781 µM, OCI-P5x cells, with rucaparib 20 µM, 100% = cells with rucaparib alone) 107% | viability ([2]; at 0.0781 µM, OCI-P5x cells, without rucaparib) 103% | viability ([2]; at 0.313 µM, OCI-C5x cells, with rucaparib 10 µM, 100% = cells with rucaparib alone) 121% | viability ([2]; at 0.313 µM, OCI-C5x cells, without rucaparib) 118% | viability ([2]; at 0.313 µM, OCI-P5x cells, with rucaparib 20 µM, 100% = cells with rucaparib alone) 111% | viability ([2]; at 0.313 µM, OCI-P5x cells, without rucaparib) 108% | viability ([2]; at 1.25 µM, OCI-C5x cells, with rucaparib 10 µM, 100% = cells with rucaparib alone) 115% | viability ([2]; at 1.25 µM, OCI-C5x cells, without rucaparib) 130% | viability ([2]; at 1.25 µM, OCI-P5x cells, with rucaparib 20 µM, 100% = cells with rucaparib alone) 102% | viability ([2]; at 1.25 µM, OCI-P5x cells, without rucaparib) 108% | viability ([2]; at 5 µM, OCI-C5x cells, with rucaparib 10 µM, 100% = cells with rucaparib alone) 122% | viability ([2]; at 5 µM, OCI-C5x cells, without rucaparib) 121% | viability ([2]; at 5 µM, OCI-P5x cells, with rucaparib 20 µM, 100% = cells with rucaparib alone) 108% | viability ([2]; at 5 µM, OCI-P5x cells, without rucaparib) 105%
-0.174: z-score [1, 12]

CC(NCc1ccc2c(c1)nc(NC(=O)c1ccc(-c3cn[nH]c3)s1)n2CC(C)(C)O)C(C)(C)C (stereo unspecified)
active: AC50 [3] 3.32 µM | AC50 [4] 0.332 µM | AC50 [5] 833 nM | AC50 [6] 5.9 µM

Cc1ccn(-c2ccc(-c3ncco3)cc2)c(=O)c1-c1ccc2nc(N)ncc2c1
inactive: outcome [3] | outcome [4] | outcome [5] | outcome [6] | outcome [7]

N#CC1(c2cccc(C(=O)Nc3cc(Oc4ccc5nc(NC(=O)C6CC6)sc5n4)ccc3F)c2Cl)CC1
active: AC50 [3] 0.935 µM | AC50 [4] 18.7 µM | AC50 [8] 742 nM | AC50 [9] 833 nM
inactive: outcome [6]

N#CC(=C(O)c1ccc(Cl)cc1Cl)c1nc2cc(Cl)ccc2c(=O)[nH]1
inactive: outcome [3] | outcome [4] | outcome [5] | outcome [6]

N[C@H]1CN(c2c(F)cc3c(=O)c(C(=O)O)cn(C4C[C@H]4F)c3c2Cl)CC12CC2 (stereo partly specified)
inactive: outcome [3] | outcome [4] | outcome [5] | outcome [6]

C/C=C1\C2C=C(C)CC1(N)c1ccc(=O)[nH]c1C2 (stereo unspecified)
inactive: outcome [3] | outcome [4] | outcome [5] | outcome [6] | fold change ([10]; stronger effect = lower value, cell number ratio, induced over uninduced) 1.01
0.681: fold change ([10]; measured here: relative caspase fold change +Dox/-Dox)
4110: cell count ([10]; measured here: total cells without miR-34 induction)
4140: cell count ([10]; measured here: total cells with miR-34 induction, stronger effect = lower value)
